We go through 91 compounds from PubChem BioAssay AID449739 (Vanderbilt High Throughput Screening Facility, 2010).

Hit rate of the full screen: of about 100,000 compounds, about 4,200 (4.2%) were called active.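 Rule for the calls: active = single-dose well whose peak fluorescence ratio is a statistical outlier from its plate by either plate-standardised score or position-corrected B-score; inactive = the rest.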 For the sample, actives were picked, then their nearest neighbours and some compounds at random.

The target in the test is Voltage-dependent T-type calcium channel subunit alpha-1H (Homo sapiens) (UniProt O95180). In words: Cav3.2 calcium influx blockers – cell-based, Fluo-4 calcium fluorescence, FDSS, MLSMR library, primary screen (AID 449739). The conditions noted are these: Cav3.2-expressing cells, at 10 µM, hits give low values.
Sequence of Voltage-dependent T-type calcium channel subunit alpha-1H (Homo sapiens) (O95180 whole entry, looked up): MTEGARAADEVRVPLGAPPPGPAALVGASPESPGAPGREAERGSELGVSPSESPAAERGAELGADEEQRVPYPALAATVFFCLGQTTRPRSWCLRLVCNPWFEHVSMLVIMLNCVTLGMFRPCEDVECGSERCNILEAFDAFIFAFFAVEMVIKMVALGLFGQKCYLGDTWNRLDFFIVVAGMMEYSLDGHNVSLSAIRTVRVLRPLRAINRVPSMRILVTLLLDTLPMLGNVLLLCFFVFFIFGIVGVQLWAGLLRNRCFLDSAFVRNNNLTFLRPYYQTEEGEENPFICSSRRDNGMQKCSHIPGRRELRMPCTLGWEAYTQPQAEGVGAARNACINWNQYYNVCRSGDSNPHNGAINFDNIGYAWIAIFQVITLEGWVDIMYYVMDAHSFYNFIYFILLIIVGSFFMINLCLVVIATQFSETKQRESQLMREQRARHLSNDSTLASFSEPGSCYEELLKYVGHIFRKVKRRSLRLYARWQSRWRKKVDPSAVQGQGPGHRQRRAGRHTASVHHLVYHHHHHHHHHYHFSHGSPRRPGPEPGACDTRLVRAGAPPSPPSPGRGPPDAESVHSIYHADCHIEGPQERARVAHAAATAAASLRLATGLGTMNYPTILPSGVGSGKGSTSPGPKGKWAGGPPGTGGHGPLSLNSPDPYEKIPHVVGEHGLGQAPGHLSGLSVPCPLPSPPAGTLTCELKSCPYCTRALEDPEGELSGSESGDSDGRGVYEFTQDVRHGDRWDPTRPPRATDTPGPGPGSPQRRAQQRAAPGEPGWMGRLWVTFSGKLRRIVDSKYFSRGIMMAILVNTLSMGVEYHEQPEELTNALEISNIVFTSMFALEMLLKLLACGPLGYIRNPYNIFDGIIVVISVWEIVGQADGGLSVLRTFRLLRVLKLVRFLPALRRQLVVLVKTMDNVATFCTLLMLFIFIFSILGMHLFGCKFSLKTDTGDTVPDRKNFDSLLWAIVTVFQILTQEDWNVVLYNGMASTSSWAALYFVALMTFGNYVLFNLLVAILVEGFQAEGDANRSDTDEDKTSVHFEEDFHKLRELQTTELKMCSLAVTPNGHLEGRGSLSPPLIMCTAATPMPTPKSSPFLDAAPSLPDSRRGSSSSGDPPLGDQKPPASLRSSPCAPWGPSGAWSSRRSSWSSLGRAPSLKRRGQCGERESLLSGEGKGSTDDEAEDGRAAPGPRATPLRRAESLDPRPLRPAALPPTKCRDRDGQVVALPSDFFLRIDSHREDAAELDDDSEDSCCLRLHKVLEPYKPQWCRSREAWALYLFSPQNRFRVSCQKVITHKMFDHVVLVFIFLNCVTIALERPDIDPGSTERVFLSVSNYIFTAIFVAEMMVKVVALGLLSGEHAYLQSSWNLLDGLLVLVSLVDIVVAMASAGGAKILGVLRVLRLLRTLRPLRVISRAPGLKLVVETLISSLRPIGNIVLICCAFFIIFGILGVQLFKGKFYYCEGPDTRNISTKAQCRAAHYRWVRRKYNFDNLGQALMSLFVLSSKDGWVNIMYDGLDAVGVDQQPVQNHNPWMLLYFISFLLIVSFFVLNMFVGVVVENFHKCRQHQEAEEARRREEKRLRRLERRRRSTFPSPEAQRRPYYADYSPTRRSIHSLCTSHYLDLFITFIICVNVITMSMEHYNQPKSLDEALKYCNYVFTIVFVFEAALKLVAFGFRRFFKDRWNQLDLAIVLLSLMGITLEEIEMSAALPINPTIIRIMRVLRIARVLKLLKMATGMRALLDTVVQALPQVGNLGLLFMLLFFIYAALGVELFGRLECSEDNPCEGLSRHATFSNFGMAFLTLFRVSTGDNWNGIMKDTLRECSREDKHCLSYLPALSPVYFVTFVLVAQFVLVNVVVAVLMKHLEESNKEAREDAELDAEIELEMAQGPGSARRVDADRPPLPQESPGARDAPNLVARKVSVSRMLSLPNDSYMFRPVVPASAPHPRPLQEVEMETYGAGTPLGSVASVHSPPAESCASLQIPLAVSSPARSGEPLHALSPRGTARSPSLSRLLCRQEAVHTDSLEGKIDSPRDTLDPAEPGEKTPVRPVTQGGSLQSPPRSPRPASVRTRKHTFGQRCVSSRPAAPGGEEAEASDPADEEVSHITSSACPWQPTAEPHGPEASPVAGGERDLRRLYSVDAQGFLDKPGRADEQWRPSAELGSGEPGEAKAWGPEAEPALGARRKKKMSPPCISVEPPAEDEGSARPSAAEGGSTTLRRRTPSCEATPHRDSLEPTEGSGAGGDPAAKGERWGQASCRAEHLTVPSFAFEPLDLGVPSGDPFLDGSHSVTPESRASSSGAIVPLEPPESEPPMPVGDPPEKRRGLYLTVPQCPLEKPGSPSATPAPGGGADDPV
In the case of `CCCOc1ccc(NC(=O)C2CCCNC2=O)cc1` (stereo unspecified), the B-score is -0.159 (inactive). The figure for `O=[N+]([O-])c1ccc(NCCCN2CCOCC2)c(Cl)c1` is 0.715 (inactive); for `Cc1c(CCO)c(=O)[nH]n1C(=O)c1c(F)cccc1F` it is 0.442 (inactive); for `Cc1ccc(/C=N/NC(=O)C2=NNC(c3ccccc3)(c3ccccc3)C2)c(O)c1` it is -6.92 (active). Under `CNC(=O)c1[nH]cnc1C(=O)N[C@@H](CC(C)C)C(=O)OCc1ccccc1` stands -0.016 (inactive); under `COc1ccc(OC)c(C(=O)c2ccc(C(=O)O)cc2)c1`, -3.15 (inactive). The figure for `COc1ccc(-c2nc3ccccc3n2CCC(C)C)cc1OC` is -6.94 (active); for `CCCc1nc2ccccc2c(=O)n1/N=C/c1ccc(O)c(O)c1` it is 0.0906 (inactive). Regarding `O=C(CSc1nnc(-c2ccco2)n1Cc1ccccc1)NC(=O)NCc1ccco1`, the B-score is -1.76 (inactive). As for `O=C(CN1CCCCC1)N1c2ccccc2Sc2ccc(C(F)(F)F)cc21`, the B-score was -2.51 (inactive). Consider `Cc1ccc(Nc2nc(-c3sc(NC(=O)c4ccccc4)nc3C)cs2)cc1`, for which the B-score was -0.00441 (inactive). The figure for `COP1(=O)C[C@@H](O)[C@@H](O)[C@@H](COCc2ccccc2)O1` (stereo partly specified) is 0.634 (inactive).

Regarding `C=CCn1c(SCc2cc(C(=O)OC)c(C)o2)nnc1-c1ccncc1`, the B-score was 0.333 (inactive). The figure for `COC(=O)C1=C(Nc2ccc(OC)cc2)C=C(C)C(C(=O)OC)C1c1ccc(C)cc1` (stereo unspecified) is -5.75 (active); for `COC(=O)c1nc(NC(=O)c2ccc(Cl)cc2)n[nH]1` it is 1.01 (inactive). The figure for `C/C(=N\NS(=O)(=O)c1cccc([N+](=O)[O-])c1)c1cc2ccccc2o1` is -0.824 (inactive). Under `Cc1nnc(SCC(=O)N2CCc3ccccc3C2)s1` stands 0.719 (inactive); under `NC(=O)C1=C[C@@H](c2csc3ccccc23)C[C@@H](OCc2ccc(CO)cc2)O1`, -0.0524 (inactive). For the compound `CCC1(CC)C(=O)C2=C3C1[C@H](C(=O)OC)C=C(C(=O)OC)C[C@H]3[C@H]1C(=O)N(Cc3ccccc3)C(=O)[C@H]1[C@H]2C` (stereo partly specified), the B-score was 0.691 (inactive). The figure for `O=C(COC(=O)C12CC3CC(CC(C3)C1)C2)NCc1ccco1` is -0.704 (inactive). Regarding `Cc1cccc(NC(=O)CN2CCCN(S(=O)(=O)c3ccc(Br)s3)CC2)c1`, the B-score is -4.23 (active). The figure for `CC1CCCN(Cc2nc3c(c(=O)n(C)c(=O)n3C)n2CC(=O)c2ccccc2)C1` (stereo unspecified) is -0.792 (inactive). The figure for `Cc1c(NC(=O)CCCOc2ccccc2)cccc1[N+](=O)[O-]` is -0.161 (inactive). Under `COc1ccc(C2/C=C\CN(S(=O)(=O)c3cccs3)CC(=O)N2Cc2ccc(F)cc2)cc1` (stereo unspecified) stands -1.93 (inactive); under `COc1ccc(CN2[C@@H](CC(=O)O)c3cc(F)ccc3S2(=O)=O)cc1`, -2.11 (inactive); under `O=C(CN1CCCCCC1)N1c2ccccc2Sc2ccc(C(F)(F)F)cc21`, -4.47 (active).

For the compound `CCCCCCc1cc2cc(-c3nnc(-c4ccccc4)o3)c(=O)oc2cc1O`, the B-score is -8.89 (active). The figure for `N#Cc1nc(Cc2cccc3ccccc23)oc1NCc1ccc2c(c1)OCO2` is -7.29 (active); for `COc1ccc(Nc2nc(Cl)nc(NCc3ccco3)n2)cc1` it is -0.534 (inactive). The figure for `CCCc1[nH]nc2c1C(c1ccc(Br)s1)C(C#N)=C(N)O2` (stereo unspecified) is 0.903 (inactive). The figure for `O=C(CSc1nnc(-c2ccccc2)o1)N1CCOCC1` is -0.483 (inactive); for `COC(=O)CCCC1=CC2=CC(=O)C(C)(OC(=O)c3cccs3)C(=O)C2=CN1CC(C)C` (stereo unspecified) it is 0.582 (inactive); for `Cc1cnc(NC(=O)CSc2nnc(-c3ccccc3)n2Cc2ccccc2)s1` it is -2.37 (inactive). In the case of `N#Cc1cc([N+](=O)[O-])ccc1Oc1cccc(/C=N/NC(=O)c2ccc(Cl)cc2)c1`, the B-score was -0.086 (inactive).

As to `COc1ccc(-c2cn(-c3ccc(C)cc3)c(=O)n2CC(=O)Nc2ccc(OC)c(OC)c2)cc1`, the B-score was -1.46 (inactive).

Turning to `Cc1ccccc1OC/C(O)=C(\C#N)c1nc2ccccc2[nH]1`, the B-score is -0.71 (inactive). Under `CC(C)C(OC(=O)c1cccs1)C(=O)NC1CCCCC1` (stereo unspecified) stands -0.509 (inactive); under `CSc1ccc(S(=O)(=O)Nc2cccc(F)c2)cc1`, -4.09 (active); under `Cc1ccc(C(C(=O)NC2CCCC2)N(Cc2ccco2)C(=O)CCC(=O)Nc2ccccn2)cc1` (stereo unspecified), 0.124 (inactive). The figure for `CC(C)CNC(=O)CC(c1ccccc1)c1c(O)ccc2ccccc12` (stereo unspecified) is -6.12 (active); for `COCCn1c(-c2ccc(OC)c(OC)c2)nc2ccccc21` it is 0.414 (inactive). Turning to `CCOc1ccccc1Nc1nnc(SCc2ccc(C(=O)OC)o2)s1`, the B-score is -3.2 (inactive). As for `CCOC(=O)C[C@H]1c2ccc(C(F)(F)F)cc2S(=O)(=O)N1c1ccccc1`, the B-score is -2.6 (inactive). The figure for `O=C(Nc1nnc(CCOCCOCCc2nnc(NC(=O)c3ccco3)s2)s1)c1ccco1` is 0.766 (inactive). For the compound `Cc1ccc(C)c(NC(=O)C2CC(=O)N(C(C)C)C2)c1` (stereo unspecified), the B-score was -0.00724 (inactive).

`O=S(=O)(NN=C1CCCCCCC1)c1ccc(Br)cc1`: the B-score is -1.71 (inactive). The figure for `N#Cc1nc(Cc2ccccc2)oc1NCCc1ccccc1` is -6.7 (active). For the compound `CC1CN(c2nc(-c3ccccc3)nnc2-c2ccccc2)CC(C)O1` (stereo unspecified), the B-score is -0.222 (inactive).

Consider `CCN(CC)CCN1C(=O)C(=O)/C(=C(/O)c2cnn(-c3ccccc3)c2C)C1c1cccs1` (stereo unspecified), for which the B-score was 0.414 (inactive). For `Cc1nc(-c2ccc(Cl)cc2)sc1C1(C)CC(c2ccc(Br)cc2)=NO1` (stereo unspecified), the B-score is -0.405 (inactive).

Consider `Cc1ccc(-c2nc3ccccc3[nH]2)cc1NC(=O)c1sc2ccccc2c1Cl`, for which the B-score was -3.3 (inactive). Under `COCC(C)NC(=O)c1ccc(-n2nc(C(F)(F)F)cc2-c2cccs2)cc1` (stereo unspecified) stands -0.0574 (inactive); under `CC1=CC(C)(C)Nc2ccc(OC(=O)C(Cc3ccccc3)N3C(=O)C4CCCCC4C3=O)cc21` (stereo unspecified), -5.23 (active); under `O=C(c1cccc(F)c1)N1CCN(c2ccc([N+](=O)[O-])c(N3CCCCC3)c2)CC1`, -2.45 (inactive).

For `N#Cc1c(C(F)(F)F)cc(-c2ccccc2)nc1SCC(=O)N1CCOCC1`, the B-score is 1.07 (inactive).

With `O=C(Nc1ccccc1)OCc1cn(-c2ccc(Cl)cc2)nn1`, the B-score was -0.643 (inactive). Under `CCN(CC)S(=O)(=O)c1ccc(NC(=O)CN(c2cccc(F)c2)S(C)(=O)=O)cc1` stands -6.56 (active); under `CCOc1c2ccc(C(=O)NCc3ccc(OC(F)(F)F)cc3)cc2nn1C`, -1.9 (inactive). Under `CC(C)C[C@H](NC(=O)Nc1cccc(C(F)(F)F)c1)C(=O)O` stands 0.25 (inactive). The figure for `COc1ccc(NCc2nnc(SCc3ccccc3)n2-c2ccc(OC)cc2)cc1` is -3.07 (inactive); for `O=C(CC(O)(C(F)(F)F)C(F)(F)F)Nc1ccc(Cl)c(Cl)c1` it is -6.32 (active); for `COc1ccc(/C=C/C(=O)Nc2c(C)nn(C)c2C)cc1COc1ccc(Br)cc1` it is -1.13 (inactive).

As to `NC(=O)CC(NC(=O)Cc1cccc2ccccc12)c1ccc(NCc2cc(F)ccc2F)c([N+](=O)[O-])c1` (stereo unspecified), the B-score was -0.287 (inactive).

Regarding `CCC(=O)NC(=Nc1nc2ccccc2s1)NC(=O)CC`, the B-score is -0.485 (inactive).

On to `NCCCC[C@@H]1NC(=O)[C@H](CCC(=O)O)NC(=O)c2cc([N+](=O)[O-])cc(I)c2NCC[C@@H](C(N)=O)NC1=O`, for which the B-score was 0.612 (inactive). The figure for `Cc1nn2c(c1-c1ccccc1)N=C(c1ccco1)CC2c1ccccc1` (stereo unspecified) is -4.41 (active); for `COc1ccc(NC(=S)N2N=CCC2c2ccccc2)cc1` (stereo unspecified) it is 0.319 (inactive); for `c1ccc2c(CSCc3nc4ccccc4[nH]3)cccc2c1` it is -7.7 (active). Under `COc1cc(/C=N/O)cc(Br)c1OS(=O)(=O)c1ccc(C)cc1` stands -2.65 (inactive); under `COC(=O)C1=C(C)Nc2ncnn2C1c1ccco1` (stereo unspecified), -0.126 (inactive). The figure for `CC1=C(C)C(=O)OC(C(C)C2CCC3C4CC=C5CC(OC6OC(COC7OC(CO)C(O)C(O)C7O)C(O)C(O)C6O)CC(O)C5(C)C4CCC23C)C1` (stereo unspecified) is -0.348 (inactive); for `COCCCn1c(Cc2csc(Nc3cccc(Cl)c3)n2)nnc1SCC(=O)OC1CCCCC1` it is -7.39 (active); for `Cc1ccc(CNC(=O)C2CC(c3ccccc3[N+](=O)[O-])=NO2)o1` (stereo unspecified) it is -1.03 (inactive). On to `CCn1c(CNc2ccc(OC)cc2)nnc1SCC(=O)c1ccc(OC)cc1`, for which the B-score was 0.231 (inactive). Under `COc1cc(/C=N/NC(=O)Nc2ccccc2)ccc1OCCOc1ccccc1C` stands -1.44 (inactive).

As to `CC(C)Nc1ncnc2c1nnn2Cc1ccccc1`, the B-score is 0.849 (inactive). With `C[C@H]1CC[C@]2(O[C@@H](CCO)C[C@@H](O)[C@@H]2O)O1`, the B-score was -0.0046 (inactive). Under `Cc1noc(C)c1C(=O)N(CC(=O)NC1CCCC1)Cc1ccccc1F` stands 0.408 (inactive); under `Cn1c(=O)n(C)c2cc(/C=N/NC(=O)c3cccc(Br)c3)ccc21`, 1.83 (inactive); under `N#Cc1nc(-c2ccc(OCc3ccccc3)cc2)oc1NCCCN1CCOCC1`, -0.428 (inactive).

As to `Cc1nn(-c2ccccc2)c(C)c1C(=O)OCC(=O)NC(=O)NC1CCCCC1`, the B-score is -5.85 (active). The figure for `O=C(c1ccco1)N1CCN(C(=O)C2c3ccccc3Oc3ccccc32)CC1` is 0.29 (inactive). Under `CCO[C@H]1OC(C(=O)NCc2ccccc2)=C[C@@H](c2coc3ccccc3c2=O)[C@@H]1CCCO` stands 0.119 (inactive); under `O=c1[nH]snc1-c1c(Cl)cccc1Cl`, 0.688 (inactive). The figure for `O=C(N/N=C\c1cccc(Br)c1)c1ccccc1-n1cccc1` is -6.5 (active); for `COc1ccc(C(=O)CN2C(=O)NC(C)(c3ccc(C)cc3)C2=O)cc1OC` (stereo unspecified) it is -0.586 (inactive).

As to `O=C(CN1CCN(C(=O)c2ccco2)CC1)Nc1ccc2c(c1)OCO2`, the B-score was 0.902 (inactive). Turning to `Cc1ccc2c(c1)N(CC(=O)N(Cc1ccccn1)Cc1ccco1)C(=O)C(C(C)C)O2` (stereo unspecified), the B-score is -6.96 (active).

With `Cc1c(C(=O)OC(C)C)sc(NC(=O)c2cccnc2)c1C#N`, the B-score is -2.15 (inactive). Under `COC(=O)Cc1nc2ccccc2[nH]1` stands 0.0867 (inactive). As to `Cc1ccc(-c2csc(NCCc3nc4cc(Cl)c(Cl)cc4n3CCOCCO)n2)cc1`, the B-score was -0.914 (inactive).
